The experiment deals with Serine/threonine-protein kinase Nek7 (Homo sapiens) (UniProt Q8TDX7). The settings on record: at 1 µM.
Sequence of Serine/threonine-protein kinase Nek7 (Homo sapiens) (Q8TDX7 whole entry, looked up): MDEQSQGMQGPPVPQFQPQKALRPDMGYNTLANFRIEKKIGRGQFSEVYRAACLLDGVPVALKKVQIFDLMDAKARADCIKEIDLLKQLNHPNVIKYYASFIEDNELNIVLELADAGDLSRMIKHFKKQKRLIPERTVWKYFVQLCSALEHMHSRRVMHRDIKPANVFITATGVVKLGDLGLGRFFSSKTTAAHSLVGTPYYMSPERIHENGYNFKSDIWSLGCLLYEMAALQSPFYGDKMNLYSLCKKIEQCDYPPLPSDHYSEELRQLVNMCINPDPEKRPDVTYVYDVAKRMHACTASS
On to `Fc1ccc(-c2c(-c3ccncc3)nc3n2CCS3)cc1`, for which the inhibition (in general, the change of the read-out against control, counted positive when it falls) is 2.47%.
As for `C/C(Nc1ccc(S(N)(=O)=O)cc1)=C1/C(=O)Nc2ccccc21`, the figure is -0.23%; as for `C[C@@H](Oc1cc(-n2cnc3ccc(OC4CCN(C)CC4)cc32)sc1C(N)=O)c1ccccc1Cl`, 8.62%; as for `CCS(=O)(=O)c1ccc(OC)c(Nc2ncc(-c3ccccc3Cl)o2)c1`, 2.67%.
Under `COc1cc(N2CCN(C(C)C)CC2)ccc1Nc1nc(Nc2ccc(F)cc2C(=O)NC[C@@H](O)CO)c2cc[nH]c2n1` stands 3.45%.
For `Cc1nnc(-c2ccc(C)c(-c3ccc(C(=O)NCc4ccc(Cl)cc4)cc3)c2)o1`, the inhibition was found to be 3.78%.
Under `COc1ccc2ncn(-c3cc(O[C@H](C)c4ccccc4Cl)c(C(N)=O)s3)c2c1` stands 6.32%; under `COc1cc(Nc2ncc3c(C)nc(-c4cccc(Oc5ccccc5)c4)n3n2)cc(OC)c1OC`, 1.98%.
On to `CN(C)CCCNc1nccc(-c2c(-c3ccc(F)cc3)nn3cc(C(F)(F)F)ccc23)n1`, for which the inhibition was 1.37%.
As for `CS(=O)(=O)CCNCc1ccc(-c2ccc3ncnc(Nc4ccc(OCc5ccccc5)c(Br)c4)c3c2)o1`, the inhibition was 5.42%.
As for `COc1cc2ncn(-c3cc(OCCc4ccccc4)c(C(N)=O)s3)c2cc1OC`, the figure is 2.45%.
As for `O=C(NCC1CC1)c1ccc(-c2cccc(C(=O)NC3CC3)c2)cc1`, the figure is 3.21%.
As for `CN1CCN(CCCNc2nc3ccc(Oc4ccc(NC(=O)Nc5cc(C(F)(F)F)ccc5F)cc4)cc3[nH]2)CC1`, the figure is 0.94%; as for `CN(C)c1ccc2c(c1)/C(=C/Nc1ccc(S(N)(=O)=O)cc1)C(=O)N2`, 3.01%.
`Clc1ccc(CNc2nccc(-c3cnn4ncccc34)n2)cc1`: the inhibition turned out to be 0.48%.
Under `COc1cccc(-n2cnc3c(N/N=C/c4ccncc4)ncnc32)c1` stands -2.76%; under `COc1ccc2cc(-c3c(-c4ccncc4)nc(-c4ccc([S+](C)[O-])cc4C)n3C)ccc2c1` (stereo not drawn), 0.01%.
As for `c1ccc(-c2n[nH]cc2-c2ccnc(-c3ccc(OCCN4CCOCC4)cc3)c2)nc1`, the figure is -3.67%; as for `COc1cc2ncn(-c3cc(OCc4cccs4)c(C(N)=O)s3)c2cc1OC`, 2.38%.
Take `CNC(=O)c1cncc(/C=C/c2c(C)cccc2C)c1`: the inhibition came out at 0.6%.
Under `COc1cc(C)c(N(C)C(=O)CN(C)C)cc1Nc1nc(Nc2cccc(F)c2C(N)=O)c2cc[nH]c2n1` stands 2.22%; under `C#Cc1cccc(Nc2ncnc3ccc(OCCCCNCCS(C)(=O)=O)cc23)c1`, 3.44%.
As for `COC(=O)Nc1nc2ccc(Sc3ccc(NC(=O)Nc4cc(C(F)(F)F)ccc4F)cc3)cc2[nH]1`, the figure is -3.05%; as for `CCc1nccc2c1nc(-c1nonc1N)n2CC`, 1.72%; as for `COc1cc(Nc2ncc3c(C)nc(-c4cccc(C(F)(F)F)c4)n3n2)cc(OC)c1OC`, 10.5%.
For `O=C1Nc2ccc(I)cc2C1=Cc1cc(Br)c(O)c(Br)c1`, the inhibition came out at 10.6%.
As for `O=C(Nc1ccc(Oc2ccc3[nH]c(NC(=O)c4ccccc4)nc3c2)cc1)Nc1cc(C(F)(F)F)ccc1F`, the figure is 4.36%.
Under `c1ccc(Oc2ccc(Nc3ncc(-c4ccccc4)o3)cc2)cc1` stands 1.97%; under `Fc1ccc(-c2ncn(CCCN3CCOCC3)c2-c2ccncc2)cc1`, 1.74%.
Under `CCS(=O)(=O)c1ccc(OC)c(Nc2ncc(-c3cccc(-c4ccccc4F)c3)o2)c1` stands -0.61%.
Turning to `Fc1ccc(-c2nc3n(c2-c2ccncc2)CCS3)cc1`, the inhibition came to 2.5%.
Take `C[C@@H](Oc1cc(-n2cnc3ccc(OCC4CCN(C)CC4)cc32)sc1C(N)=O)c1ccccc1Cl`: the inhibition was 9.78%.
As for `FC(F)(F)c1cccc(Nc2nccc(-c3cnn4nc(-c5ccccc5)ccc34)n2)c1`, the figure is 1.88%.

Values taken from ChEMBL document CHEMBL1961873, “Compounds: GSK PKIS; Assays: Nanosyn kinase panel” (2012).
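Further: reported values are mean inhibition of NEK7 from the GSK PKIS kinase screening panel.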
